Whole data set: some 33,000 sequences, median “normalized occupancy” near 0.075, cut for the highest 2% near 0.095. The sample holds the highest values, similar sequences and a random draw of the others, so the mix is not that of the screen.

MaxL homodimer, sequence (P61244 whole entry): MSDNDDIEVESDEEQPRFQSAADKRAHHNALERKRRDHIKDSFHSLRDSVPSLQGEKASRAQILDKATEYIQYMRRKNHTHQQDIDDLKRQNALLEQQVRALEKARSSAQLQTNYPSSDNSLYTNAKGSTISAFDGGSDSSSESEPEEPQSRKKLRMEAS

This experiment has as its target MaxL homodimer (Homo sapiens, UniProt P61244 1-160). As to the kind of experiment: universal protein-binding microarray (PBM); PBS-based mixture, 10 nM His-tagged protein dimer, 2% milk, 200 ng/uL BSA, 50 ng/uL salmon testes DNA, 0.02% TX-100; detection with Alexa 488 anti-His antibody;; high values mean tight binding. Conditions: protein: recombinant; tags: C-terminal His-tag (pET21a); chain copies: 2; dsDNA, one strand shown. An outline of the steps: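 Agilent 4 x 44 K arrays carrying the 'all 10-mer' universal design were incubated with His-tagged protein dimer at 10 nM. Protein that bound was tagged using fluorophore-conjugated anti-His antibody at 10 ng/μL, and a GenePix 4400A scanned the arrays to give an intensity for every 8-mer. Each binding occupancy value expresses an intensity relative to the top-ranked intensity.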
Regarding AATGCGCC, the binding signal was 0.0731 normalized occupancy.
The value for AATGCGTC was 0.0736 normalized occupancy; that for AACATCGC was 0.0768 normalized occupancy; that for CACTTCGC was 0.0739 normalized occupancy.
The figure for AGCATGGC is 0.102 normalized occupancy; for GAAATCAA it is 0.075 normalized occupancy; for CCGTGGAC it is 0.0739 normalized occupancy.
Take CATCCCAG: the binding signal amounted to 0.0743 normalized occupancy.
With CATGCCAG, the binding signal amounted to 0.0874 normalized occupancy.
Turning to ATAATACC, the binding signal amounted to 0.08 normalized occupancy.
The value for GAGGGGAA was 0.0755 normalized occupancy.
Consider GACGCTGC, for which the binding signal was 0.0724 normalized occupancy.
The figure for GGAGAGAC is 0.0742 normalized occupancy; for GGCATGGA it is 0.0929 normalized occupancy; for AACGTTAG it is 0.0732 normalized occupancy.
The figure for GACCATAC is 0.0805 normalized occupancy; for AGCGTGAG it is 0.091 normalized occupancy; for GTCGCGCA it is 0.0729 normalized occupancy.
The figure for AAGCGTTA is 0.0738 normalized occupancy; for ATGCGTGG it is 0.106 normalized occupancy; for GCCGTGGA it is 0.0736 normalized occupancy.
For ATCATATG, the binding signal was 0.0972 normalized occupancy.
The value for CCAATGGA was 0.0747 normalized occupancy.
The value for AGCACATA was 0.0807 normalized occupancy; that for AACATGGA was 0.0836 normalized occupancy; that for TGTAACAA was 0.0771 normalized occupancy.
The value for ATTAGTAC was 0.0786 normalized occupancy; that for TCGTGACA was 0.0851 normalized occupancy; that for CTTTTCGA was 0.0725 normalized occupancy.
With AGCATCTC, the binding signal is 0.0746 normalized occupancy.
The value for CTTGAGTC was 0.0726 normalized occupancy; that for CAGGGGGA was 0.0851 normalized occupancy.
The value for AACGTGGT was 0.125 normalized occupancy; that for GATTCACC was 0.0757 normalized occupancy; that for AGCGCATG was 0.109 normalized occupancy.
Consider AGTTTGAA, for which the binding signal is 0.0729 normalized occupancy.
On to ACGAAAGC, for which the binding signal was found to be 0.0763 normalized occupancy.
Consider GTAGTTGA, for which the binding signal was found to be 0.0738 normalized occupancy.
The figure for GACAAGCC is 0.0728 normalized occupancy.
The value for ATGTGAGG was 0.0857 normalized occupancy; that for AGCACGCG was 0.156 normalized occupancy; that for CACGCTGG was 0.113 normalized occupancy.
The figure for CGATTGGC is 0.0736 normalized occupancy; for CGTGATCA it is 0.0962 normalized occupancy.
As to CCCACGCA, the binding signal was 0.0903 normalized occupancy.
In the case of AGGTGATC, the binding signal is 0.0832 normalized occupancy.
With GCGCACGA, the binding signal was determined as 0.093 normalized occupancy.
The value for CCCCTTTC was 0.0738 normalized occupancy; that for ACGCCATC was 0.0794 normalized occupancy.
The figure for GTTACGTA is 0.0751 normalized occupancy; for GGATCGGA it is 0.0725 normalized occupancy.
As for CTATGGGA, the binding signal is 0.0764 normalized occupancy.
Regarding CACGCGAG, the binding signal was 0.111 normalized occupancy.
As to ACTGACGA, the binding signal is 0.0719 normalized occupancy.
The figure for ATTGAAGC is 0.0724 normalized occupancy.
For the sequence AGCGTGGG, the binding signal worked out at 0.113 normalized occupancy.
The value for AAACGACC was 0.0727 normalized occupancy; that for CGTGGGAC was 0.096 normalized occupancy.
The value for ACGTGTGA was 0.105 normalized occupancy; that for TGGGTGAA was 0.0791 normalized occupancy; that for GCGTGTCC was 0.0957 normalized occupancy.
The value for ACGCGTAG was 0.0796 normalized occupancy; that for TGAATCCA was 0.0757 normalized occupancy.
As for CGTGAAGA, the binding signal was 0.0801 normalized occupancy.
The value for CCACGAGC was 0.0889 normalized occupancy; that for GACGGTCA was 0.0718 normalized occupancy; that for ATGGAAGC was 0.0783 normalized occupancy.
As for CTGGTTAC, the binding signal is 0.0749 normalized occupancy.
The value for ACATGTAA was 0.0953 normalized occupancy; that for AACACGTC was 0.0786 normalized occupancy; that for CTGCACAA was 0.0745 normalized occupancy.
The value for ACTCGACT was 0.0722 normalized occupancy; that for TAACATGA was 0.0906 normalized occupancy; that for AGCTGAAA was 0.0723 normalized occupancy.
The figure for CCACGAGA is 0.1 normalized occupancy; for CCTTAACC it is 0.0754 normalized occupancy; for ATAACATG it is 0.0981 normalized occupancy.
With AACGCGAC, the binding signal is 0.0746 normalized occupancy.
In the case of ACCTCATG, the binding signal stood at 0.113 normalized occupancy.
The figure for AACAAGAA is 0.0753 normalized occupancy; for AATCACGT it is 0.099 normalized occupancy; for ATTCCACG it is 0.0964 normalized occupancy.
For GAGATGGA, the binding signal was 0.0798 normalized occupancy.
The value for AAACAGTA was 0.0764 normalized occupancy; that for ACAGCGTG was 0.123 normalized occupancy; that for GAATTATA was 0.0789 normalized occupancy.
Take CGCATGAG: the binding signal was determined as 0.0969 normalized occupancy.
CCAGGGGA: the binding signal came out at 0.0742 normalized occupancy.
The value for AACGTTTC was 0.0739 normalized occupancy.
As for GCGCATGA, the binding signal is 0.0897 normalized occupancy.
For GACGTGAC, the binding signal came out at 0.0813 normalized occupancy.
Turning to ATTTTAAC, the binding signal was 0.0737 normalized occupancy.
The value for AGCATCCG was 0.0757 normalized occupancy.
For the sequence ACATGTAG, the binding signal came to 0.101 normalized occupancy.
For the sequence ATGTGGTA, the binding signal was determined as 0.0922 normalized occupancy.
The figure for GAACGCGA is 0.0778 normalized occupancy; for CACGTTCA it is 0.0904 normalized occupancy.
In the case of CCGTGAGA, the binding signal turned out to be 0.0755 normalized occupancy.
As to CGAATAAA, the binding signal is 0.0729 normalized occupancy.
The value for CCATGCAC was 0.0969 normalized occupancy; that for ATCGTGAC was 0.0839 normalized occupancy; that for CACACGTA was 0.0925 normalized occupancy.
Regarding AGTATGTC, the binding signal amounted to 0.0803 normalized occupancy.
With AGCGTGAT, the binding signal turned out to be 0.1 normalized occupancy.
The figure for AAACTATT is 0.0745 normalized occupancy; for AAATGCGC it is 0.0749 normalized occupancy; for CGCTTGTA it is 0.0739 normalized occupancy.
With GACGCGAA, the binding signal was found to be 0.0735 normalized occupancy.
With GCCCCCCC, the binding signal worked out at 0.0757 normalized occupancy.
On to CGAGGGCA, for which the binding signal amounted to 0.0765 normalized occupancy.
The value for AAGGTGCT was 0.0733 normalized occupancy.
The value for CCCATGAG was 0.0921 normalized occupancy; that for AAAGGACT was 0.076 normalized occupancy.
